Drawing on PubChem BioAssay (EPA / NIEHS), this text covers outcome and AC50 for 34 molecules.

Inconclusive results are not listed. Activity calls are given as the source filed them. How the source made its calls: active means hit-call score of the fitted dose curve at least 0.9, where 1 is the maximum; inconclusive means response in the unintended direction; inactive means score below 0.9.

The AC50 is the concentration giving half of the maximal activity seen.

human Peroxisome Proliferator-activated Receptor delta (PPARd), PPARD (gene 5467), sequence (Q03181 whole entry, looked up, the tested form may be a part): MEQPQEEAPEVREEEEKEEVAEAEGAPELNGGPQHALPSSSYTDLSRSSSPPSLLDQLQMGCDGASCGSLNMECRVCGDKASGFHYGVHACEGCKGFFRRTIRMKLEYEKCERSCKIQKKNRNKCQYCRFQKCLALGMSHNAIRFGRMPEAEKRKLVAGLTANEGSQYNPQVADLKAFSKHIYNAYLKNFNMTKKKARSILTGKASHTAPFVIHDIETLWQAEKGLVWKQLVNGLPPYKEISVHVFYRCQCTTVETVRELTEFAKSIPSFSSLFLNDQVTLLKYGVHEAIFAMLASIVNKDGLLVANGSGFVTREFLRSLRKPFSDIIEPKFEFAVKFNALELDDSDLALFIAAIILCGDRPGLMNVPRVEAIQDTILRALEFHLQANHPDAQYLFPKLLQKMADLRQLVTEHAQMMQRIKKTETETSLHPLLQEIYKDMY
human Peroxisome Proliferator-activated Receptor alpha (PPARa), PPARA (gene 5465), sequence (Q07869 whole entry, looked up): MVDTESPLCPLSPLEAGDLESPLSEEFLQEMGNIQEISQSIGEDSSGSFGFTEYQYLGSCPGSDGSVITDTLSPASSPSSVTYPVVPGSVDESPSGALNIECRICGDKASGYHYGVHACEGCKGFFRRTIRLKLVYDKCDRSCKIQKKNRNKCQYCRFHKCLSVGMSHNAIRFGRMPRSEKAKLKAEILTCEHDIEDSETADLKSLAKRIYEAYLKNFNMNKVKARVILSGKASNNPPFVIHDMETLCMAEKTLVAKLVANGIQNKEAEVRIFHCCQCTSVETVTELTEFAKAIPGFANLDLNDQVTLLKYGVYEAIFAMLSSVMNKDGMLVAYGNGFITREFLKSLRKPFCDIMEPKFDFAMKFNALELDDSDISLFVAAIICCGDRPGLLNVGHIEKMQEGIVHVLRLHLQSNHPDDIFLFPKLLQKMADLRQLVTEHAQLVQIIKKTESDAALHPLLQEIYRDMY

The first experiment addresses human Peroxisome Proliferator-activated Receptor alpha (PPARa), PPARA (gene 5465) (UniProt Q07869). As to the kind of experiment: ATG_PPARa_TRANS: Attagene TRANS-FACTORIAL HepG2 Assay for human Peroxisome Proliferator-activated Receptor alpha (PPARa) (AID 2283001).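 On AC50: potency for gain of reporter signal over DMSO so agonist or activator.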 In outline:
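HepG2, transient MRTU transfection, 24 h treatment. RT-PCR → FAM labelling → capillary electrophoresis. Fit vs DMSO, positive direction.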
In the case of `OC(O)C(F)(F)C(F)(F)F`, the molecule was called inactive.

As to `Brc1nc2ccccc2s1`, the molecule was classed as inactive. On the same count and under the same terms, the entry for `N#Cc1ccccc1O` is “inactive”; for `Nc1cccnc1N` it is “inactive”; for `OCCCCC(F)(F)C(F)(F)C(F)(F)C(F)(F)F` it is “inactive”.

For `CCC(Cc1c(I)cc(I)c(N)c1I)C(=O)O` (centres undefined), the AC50 is 35.9 µM (active). `CCC/C=C/CO`: the molecule was classed as inactive.

In the case of `O=C(Cl)c1ccc(Cl)cc1Cl`, the call was inactive. Still for that read-out and setting: the entry for `C[C@]12CC[C@H]3C(=CCc4cc(O)ccc43)[C@@H]1CCC2=O` is “inactive”; for `O=C1C=CC(=O)N1c1ccc(Cc2ccc(N3C(=O)C=CC3=O)cc2)cc1` it is “inactive”; for `CN(N=O)C(=O)N[C@@H]1[C@@H](O)[C@H](O)[C@@H](CO)O[C@@H]1O` it is “inactive”. On the same count and under the same terms, the entry for `O=C1c2c(O)ccc(Nc3ccc(CCO)cc3)c2C(=O)c2c([N+](=O)[O-])ccc(O)c21` is “inactive”. The same measure, in the same setting: then `Nc1cc([N+](=O)[O-])cc(Cl)c1O`, with “inactive”; and `Cc1ccc2c(c1)OCC(=O)CO2`, with “inactive”; and `CCn1c2ccccc2c2ccccc21`, with “inactive”. Regarding `CCCCCCCCn1sc(Cl)c(Cl)c1=O`, the outcome was inactive. Regarding `CC(=O)c1ccccc1N`, the molecule was classed as inactive. For the molecule `NC(=O)C(F)(F)C(F)(F)C(F)(F)F`, the result was inactive. Consider `CSc1ccc(O)cc1C`, for which the molecule was called inactive. Regarding `COCCC(=O)OC`, the call was inactive. Still for that read-out and setting: then `C=C(C)CCCC`, with “inactive”; and `CCOC(=O)CCC(C)=O`, with “inactive”; and `Cc1ccc([N+](=O)[O-])c(C)c1`, with “inactive”.

For another experiment, the target named is human Peroxisome Proliferator-activated Receptor delta (PPARd), PPARD (gene 5467) (UniProt Q03181). As to the kind of experiment: ATG_PPARd_TRANS: Attagene TRANS-FACTORIAL HepG2 Assay for human Peroxisome Proliferator-activated Receptor delta (PPARd) (AID 2283002). The essentials:
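Fluorescence from capillary electrophoresis of labelled RT-PCR reporter fragments gives the signal; DMSO sets baseline. Cells: HepG2 transiently carrying GAL4-UAS reporter units plus chimeric nuclear receptor-Gal4 proteins, exposed to chemicals for 24 h.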
For `OCCCc1cccnc1`, the result was inactive. On the same count and under the same terms, the entry for `Brc1nc2ccccc2s1` is “inactive”; for `N#Cc1ccccc1O` it is “inactive”; for `COC(F)(C(F)F)C(F)(F)F` (centres undefined) it is “inactive”. On the same count and under the same terms, then `Nc1cccnc1N`, with “inactive”; and `CC(C)(C)c1cc(CCC(=O)OCC(COC(=O)CCc2cc(C(C)(C)C)c(O)c(C(C)(C)C)c2)(COC(=O)CCc2cc(C(C)(C)C)c(O)c(C(C)(C)C)c2)COC(=O)CCc2cc(C(C)(C)C)c(O)c(C(C)(C)C)c2)cc(C(C)(C)C)c1O`, with “inactive”; and `Nc1c(Br)cc([N+](=O)[O-])cc1Br`, with “inactive”. The same measure, in the same setting: then `OCCCCC(F)(F)C(F)(F)C(F)(F)C(F)(F)F`, with “inactive”; and `CCC(Cc1c(I)cc(I)c(N)c1I)C(=O)O` (centres undefined), with “inactive”; and `CCC/C=C/CO`, with “inactive”. Regarding `O=C(Cl)c1ccc(Cl)cc1Cl`, the call was inactive.

As to `C[C@]12CC[C@H]3C(=CCc4cc(O)ccc43)[C@@H]1CCC2=O`, the molecule was called inactive. Same read-out and setting: then `O=C1C=CC(=O)N1c1ccc(Cc2ccc(N3C(=O)C=CC3=O)cc2)cc1`, with “inactive”; and `CN(N=O)C(=O)N[C@@H]1[C@@H](O)[C@H](O)[C@@H](CO)O[C@@H]1O`, with “inactive”.

With `O=C1c2c(O)ccc(Nc3ccc(CCO)cc3)c2C(=O)c2c([N+](=O)[O-])ccc(O)c21`, the call was inactive. Consider `O=S(=O)(O)CCC(F)(F)C(F)(F)C(F)(F)C(F)(F)F`, for which the molecule was classed as inactive. The same measure, in the same setting: then `CCc1cc(Cc2cc(CC)c(N)c(CC)c2)cc(CC)c1N`, with “inactive”; and `CCN=c1cc2oc3cc(NCC)c(C)cc3c(-c3ccccc3C(=O)OCC)c-2cc1C`, with “inactive”. Regarding `Cc1ccc2c(c1)OCC(=O)CO2`, the call was inactive. In the case of `CCn1c2ccccc2c2ccccc21`, the call was inactive. Take `CCCCCCCCn1sc(Cl)c(Cl)c1=O`: the molecule was classed as inactive. Turning to `O=S(=O)(O)c1ccc(Cl)cc1`, the call was inactive. On to `Cc1ccc(S(=O)(=O)C(I)I)cc1`, for which the outcome was inactive. The same measure, in the same setting: then `CC(=O)c1ccccc1N`, with “inactive”; and `Cc1cnccn1`, with “inactive”; and `CSc1ccc(O)cc1C`, with “inactive”. Regarding `CN(C)C(C)(C)CO`, the call was inactive.

As for `COCCC(=O)OC`, the result was inactive. Same read-out and setting: then `C=C(C)CCCC`, with “inactive”; and `CCOC(=O)CCC(C)=O`, with “inactive”; and `Cc1ccc([N+](=O)[O-])c(C)c1`, with “inactive”.
